The source of these data is PubChem BioAssay AID1626 (SRMLSC, 2009).

Structures are written as SMILES. Out of some 220,000 compounds screened, about 2,000 (0.91%) were called active. About 2% were inconclusive and are not listed. Rule as the data show it: inconclusive = inhibition above about 80% without an active follow-up result; inactive = below that; test concentration not stated here. A selection follows. Entries with a potency or affinity are not part of this list.

The nature of the test: M. tuberculosis H37Rv growth inhibitors, H37Rv strain (AID 1626).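 Also: bacteria incubated seven days before Alamar blue readout; 0% = bacteria only wells and 100% = bacteria with antibiotic wells.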 To be noted: hits give high values, concentration not given here.
On to `CC(NC(=O)COC(=O)C1CSC2(C)CCC(=O)N12)C12CC3CC(CC(C3)C1)C2` (configuration not stated), for which the inhibition was -1.31% (inactive).

Consider `O=C(CN1CCN(Cc2ccccc2)CC1)N/N=C/c1ccccc1F`, for which the inhibition was -1.58% (inactive). Turning to `Cn1cc(CNCc2cn(C)nc2-c2ccc(C3CCCCC3)cc2)cn1`, the inhibition is 8.48% (inactive). With `COc1ccc(C(=O)c2ccc(Cl)cc2)cc1`, the inhibition is 6.37% (inactive). Regarding `CCOC(=O)C1CCN(S(=O)(=O)c2ccc(-n3cnnn3)c(C)c2)CC1`, the inhibition was -3.24% (inactive). As for `O=C(COC(=O)c1ccc(Cl)nc1)NCc1ccco1`, the inhibition is -2.82% (inactive). Take `Clc1cccc(Cl)c1Cn1nnc(N2CCCC2)n1`: the inhibition is -4.55% (inactive). Regarding `O=C(CCCn1c(SCC(=O)c2ccc(Cl)cc2)nc2ccccc2c1=O)NCc1ccco1`, the inhibition was -0.03% (inactive).

With `Cc1cc(C)c2cc(C)c(SCC(=O)NCc3ccco3)nc2c1`, the inhibition was -6.87% (inactive).

On to `CCc1ccccc1NC(=S)N1CCNC(=O)C1CC(=O)OC` (configuration not stated), for which the inhibition is 3.01% (inactive). With `Cc1ccc(NC2=C(Cl)C(=O)OC2OC(C)C)cc1` (configuration not stated), the inhibition is -6.44% (inactive). As for `CCN(CC)S(=O)(=O)c1ccc(N2CCOCC2)c(NC(=O)c2ccc(NC(C)=O)cc2)c1`, the inhibition is -0.34% (inactive). On to `CCCCN1/C(=C/c2ccc3ccccc3[n+]2CC)Sc2ccccc21`, for which the inhibition is -5.31% (inactive). Take `CC(=S)/C=C1\Sc2ccccc2N1C`: the inhibition was -6.98% (inactive).

For `NC(=O)C1=NOC(CNc2ncc(C(F)(F)F)cc2Cl)C1` (configuration not stated), the inhibition is -9.36% (inactive). With `CCN(CC)S(=O)(=O)c1ccc(C(=O)N2CCc3ccccc32)cc1`, the inhibition was -0.89% (inactive). For `O=C(/C=C/c1ccccc1)NCc1cccnc1`, the inhibition was -0.63% (inactive).

With `COc1c(C)cc(Br)cc1C(=O)Nc1ccccc1N1CCN(C(=O)c2ccccc2)CC1`, the inhibition was 19.8% (inactive). Under `O=C(Nc1ccccc1N1CCN(C(=O)c2ccccc2)CC1)c1cc(Br)ccc1Cl` stands 8.71% (inactive); under `Cc1[nH]n(C2=NCCS2)c(=O)c1N=Nc1ccccc1`, 2.69% (inactive).

`Cc1cc(C)n2[nH]c(=O)c(N=Nc3cccc(C(F)(F)F)c3)c2n1`: the inhibition is 46.9% (inactive).

In the case of `CN(c1ccccc1C(=O)N1CCN(Cc2ccc3c(c2)OCO3)CC1)S(C)(=O)=O`, the inhibition was -0.54% (inactive). Under `O=C(CCC(=O)OCc1cccc(C(=O)Oc2ccccc2)c1)Nc1cccc2ccccc12` stands 4.16% (inactive); under `COc1ccc(NC(=O)CCC(=O)OCc2ccc(C(=O)Oc3ccc(Cl)cc3)cc2)cc1`, 23.3% (inactive).

In the case of `CC(C)(C)Nc1c([N+](=O)[O-])c(=O)sc2ccccc12`, the inhibition was -10.8% (inactive).

On to `NC(=O)C1CCN(C(=O)c2ccc3c(=O)n(Cc4ccco4)c(SCC(=O)c4ccccc4)nc3c2)CC1`, for which the inhibition was -1.82% (inactive). Regarding `CN(CCO)c1nc(N)c(C#N)c(CC#N)c1C#N`, the inhibition is -7.58% (inactive).

Take `CCOc1ccccc1N1CCN(CC(=O)NC(=O)NCc2ccco2)CC1`: the inhibition was -1.18% (inactive).

On to `COc1ccc(NC(=O)N2CCCCCC2)c(OC)c1`, for which the inhibition is -4.07% (inactive). Take `Cn1c(N)c(C(=O)COC(=O)c2cnc(Cl)c(Cl)c2)c(=O)n(C)c1=O`: the inhibition is -6.46% (inactive). With `CC(C)Cn1c(N)c(C(=O)COC(=O)c2ccc(Cl)cc2)c(=O)n(C)c1=O`, the inhibition is 11.4% (inactive). Under `O=c1c2c(nc3nc(NCc4cccc(Cl)c4)[nH]n13)CCC2` stands 2.7% (inactive). In the case of `CCOc1ccccc1CNc1nc2nc3c(c(=O)n2[nH]1)CCC3`, the inhibition is -2.76% (inactive). Under `COc1ccccc1CNc1nc2nc3c(c(=O)n2[nH]1)CCC3` stands 0.1% (inactive); under `O=c1c2c(nc3nc(NCc4ccccc4Cl)[nH]n13)CCC2`, -14.3% (inactive); under `O=C(CO/N=C/c1ccccc1OC(F)F)NCc1ccco1`, -2.9% (inactive). Regarding `O=S(=O)(c1ccc(Cl)nc1)N1CCN(c2ncccn2)CC1`, the inhibition was -8.21% (inactive). As for `CN(C)CCCNc1ncc(C(F)(F)F)cc1Cl`, the inhibition is 4.38% (inactive). In the case of `CC1=C(C(=O)Nc2ccc(C)cc2C)C(c2ccc(Cl)cc2)n2nc(C(=O)OC(C)C)nc2N1` (configuration not stated), the inhibition was 5.54% (inactive). Consider `CN(C)CCNC(=O)/C(=C/c1ccc(-c2ccc(Cl)cc2)o1)NC(=O)c1ccccc1`, for which the inhibition was 10.2% (inactive). Turning to `CN(C)CCNC(=O)/C(=C/c1ccc(-c2cccc(Cl)c2)o1)NC(=O)c1ccccc1`, the inhibition is 5.87% (inactive). For `CN(C)CCCNC(=O)/C(=C\c1ccc(-c2cccc([N+](=O)[O-])c2)o1)NC(=O)c1ccccc1`, the inhibition is -5.38% (inactive).

For the molecule `CN(C)CCCNC(=O)/C(=C\c1ccc(-c2ccc(Br)cc2)o1)NC(=O)c1ccccc1`, the inhibition is 6.54% (inactive). Turning to `COC(=O)C1=C(c2cc3ccccc3s2)C[C@@H]2CC[C@H]1N2C(=O)NCCCOC(C)C`, the inhibition is -2.33% (inactive).

Consider `Cc1cccc(/N=C/c2c(C)[nH]n(-c3ccccc3)c2=O)n1`, for which the inhibition was -10.6% (inactive). As to `O=C(Cn1nc(CNc2ccc(Br)cc2)[n+]2c1CCCCC2)c1ccc([N+](=O)[O-])cc1`, the inhibition was 28.2% (inactive). With `O=C(Cn1nc(CNc2ccc(Cl)cc2)[n+]2c1CCCCC2)c1ccccc1`, the inhibition was 9.42% (inactive). For `COC(=O)CN1C(=O)[C@@H]2[C@H](C1=O)[C@@H]1CC(C(=O)OC)=C[C@@H](C(=O)OC)[C@@H]3C1=C(C(=O)[C@@]3(C)NC(=O)c1ccccc1)[C@@H]2C`, the inhibition was -6.86% (inactive).

On to `CS(=O)(=O)N(CCc1ccccc1)CC(=O)NCc1ccccc1Cl`, for which the inhibition was 6% (inactive).

Turning to `COc1ccc(CSc2nnc(C)n2N)cc1Br`, the inhibition is -9.64% (inactive). For `COc1cc(/C=C(\NC(C)=O)C(=O)NC(C)(C)C)ccc1OC(C)=O` the value was -3% (inactive).

Consider `CCOC(=O)CSc1nc(C)cc(C)c1C#N`, for which the inhibition is -7.74% (inactive). As for `COC(=O)CSc1nc(N)c(C#N)c(C(C)C)c1C#N`, the inhibition was 0.87% (inactive).

As to `COC(=O)CSc1nc(N)c(C#N)c(-c2ccc(O)cc2)c1C#N`, the inhibition is -2.05% (inactive).

For the molecule `CCCOC(=O)CSc1nc(N)c(C#N)c(CC)c1C#N`, the inhibition was -6.1% (inactive). Take `COc1ccc(N(CC(=O)Nc2c(C)n(C)n(-c3ccccc3)c2=O)S(=O)(=O)c2ccc(F)cc2)cc1`: the inhibition is -0.85% (inactive).

As to `CC(C)OC(=O)CSc1nnc(-c2cnccn2)n1-c1ccccc1`, the inhibition is -8.06% (inactive).

As usually defined, the inhibition is the drop in the measured response relative to a control, in per cent.
